Source: PubChem BioAssay
The source made the active and inactive calls.

What was measured:
[1] = test system: Plasmodium falciparum Sir2 (PF13_0152, Sir2A); assay: pfSir2 binders on small-molecule microarrays, primary screen, biochemical, small-molecule microarray, 635 nm fluorescence (AID 1098); conditions: small-molecule microarray binding, fluorescence 635 nm; higher = more signal;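 note: score merges spot fluorescence intensity with its signal-to-noise ratio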
[2] = small-molecule microarray binders of probe aDKK1, primary screen, biochemical, biotinylated probe, 635/667 nm fluorescence (AID 1099); conditions: higher = more signal;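 note: score merges 667nm spot fluorescence with signal to noise across triplicate slides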
[3] = small-molecule microarray binders of probe aCHRDL2, primary screen, biochemical, biotinylated probe, 635/667 nm fluorescence (AID 1100); conditions: higher = more signal
[4] = splicing luciferase reporter signal modulators, primary screen, spliceosome inhibition project, cell-based, HEK293, splice +/- reporter (AID 1101); conditions: luminescence, 24 h, higher = more signal, called active from +8 up or from −8 down;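 note: HEK293 cells carrying a splicing-competent luciferase reporter gene; test concentration not given here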
[5] = target: Fibroblast growth factor 10 (Homo sapiens) (UniProt O15520); assay: FGF10 binders on small-molecule microarrays, primary screen, biochemical, small-molecule microarray, 635 nm fluorescence (AID 1102); conditions: FGF10 binding, fluorescence 635 nm, higher = more signal
Fibroblast growth factor 10 (Homo sapiens), sequence (O15520 whole entry, looked up): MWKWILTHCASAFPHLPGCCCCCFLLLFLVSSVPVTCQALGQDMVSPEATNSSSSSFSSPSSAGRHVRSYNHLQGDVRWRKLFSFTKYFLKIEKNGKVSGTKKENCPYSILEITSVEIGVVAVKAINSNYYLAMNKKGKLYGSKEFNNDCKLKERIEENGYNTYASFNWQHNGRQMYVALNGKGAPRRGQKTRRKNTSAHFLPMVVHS

[6] = test system: glycogen synthase kinase-3 (GSK3A per assay name; protocol says GSK3B); assay: GSK3 binders on small-molecule microarrays, primary screen, biochemical, small-molecule microarray, 635 nm fluorescence, GSK3A (AID 1103); conditions: small-molecule microarray binding, fluorescence 635 nm; higher = more signal; note: the record names both GSK3A and GSK3B
[7] = target: Epidermal growth factor receptor (Homo sapiens) (UniProt P00533); assay: EGFR binders on small-molecule microarrays, primary screen, biochemical, small-molecule microarray, 635 nm fluorescence (AID 1104); conditions: EGFR binding, higher = more signal;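 note: score merges 667 nm emission intensity with spot signal to noise over triplicate slides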
Epidermal growth factor receptor (Homo sapiens), sequence (P00533 whole entry, looked up): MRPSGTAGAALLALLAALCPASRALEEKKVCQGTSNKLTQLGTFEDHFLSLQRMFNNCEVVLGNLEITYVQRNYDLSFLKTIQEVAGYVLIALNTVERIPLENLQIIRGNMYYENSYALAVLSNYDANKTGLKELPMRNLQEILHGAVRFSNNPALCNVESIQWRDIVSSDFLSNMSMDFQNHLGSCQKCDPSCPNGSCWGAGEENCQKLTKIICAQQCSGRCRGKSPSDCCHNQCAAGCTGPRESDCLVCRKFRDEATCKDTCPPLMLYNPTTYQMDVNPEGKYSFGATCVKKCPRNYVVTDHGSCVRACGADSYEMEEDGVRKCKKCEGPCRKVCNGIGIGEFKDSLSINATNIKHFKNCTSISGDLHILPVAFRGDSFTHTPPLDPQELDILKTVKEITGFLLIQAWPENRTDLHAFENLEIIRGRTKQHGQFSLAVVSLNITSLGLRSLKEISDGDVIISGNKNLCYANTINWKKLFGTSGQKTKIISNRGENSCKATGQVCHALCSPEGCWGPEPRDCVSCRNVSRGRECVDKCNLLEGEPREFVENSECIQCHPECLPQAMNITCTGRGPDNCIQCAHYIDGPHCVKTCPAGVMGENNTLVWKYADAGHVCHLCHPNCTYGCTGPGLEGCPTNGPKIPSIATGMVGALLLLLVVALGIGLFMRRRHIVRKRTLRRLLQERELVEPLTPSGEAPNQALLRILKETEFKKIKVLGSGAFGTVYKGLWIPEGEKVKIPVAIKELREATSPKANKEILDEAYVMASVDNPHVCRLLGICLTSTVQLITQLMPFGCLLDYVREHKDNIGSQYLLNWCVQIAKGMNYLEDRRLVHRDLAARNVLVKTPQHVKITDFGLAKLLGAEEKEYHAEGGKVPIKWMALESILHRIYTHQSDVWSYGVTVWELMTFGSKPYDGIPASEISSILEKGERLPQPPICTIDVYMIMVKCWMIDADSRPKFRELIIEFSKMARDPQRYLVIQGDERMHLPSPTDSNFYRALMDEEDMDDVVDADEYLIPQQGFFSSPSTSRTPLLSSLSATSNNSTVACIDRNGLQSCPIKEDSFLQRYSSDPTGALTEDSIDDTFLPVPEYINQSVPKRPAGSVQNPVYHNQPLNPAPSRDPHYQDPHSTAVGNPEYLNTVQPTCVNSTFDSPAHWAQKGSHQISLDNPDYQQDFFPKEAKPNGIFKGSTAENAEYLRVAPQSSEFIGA

[8] = target: Follistatin-related protein 3 (Homo sapiens) (UniProt O95633); assay: FSTL3 binders on small-molecule microarrays, primary screen, biochemical, small-molecule microarray, 635 nm fluorescence (AID 1105); conditions: FSTL3 binding, higher = more signal;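 note: score merges emission near 667 nm and signal to noise per printed spot across three slides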
Follistatin-related protein 3 (Homo sapiens), sequence (O95633 whole entry, looked up): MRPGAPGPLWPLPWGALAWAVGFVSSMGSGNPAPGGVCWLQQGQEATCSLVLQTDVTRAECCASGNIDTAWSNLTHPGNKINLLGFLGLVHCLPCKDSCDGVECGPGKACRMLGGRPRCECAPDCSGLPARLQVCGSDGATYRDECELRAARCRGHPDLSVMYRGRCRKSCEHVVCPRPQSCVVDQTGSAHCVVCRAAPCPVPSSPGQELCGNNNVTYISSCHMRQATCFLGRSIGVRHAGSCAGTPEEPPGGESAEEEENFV

[9] = target: Dickkopf-related protein 1 (Homo sapiens) (UniProt O94907); assay: DKK1 binders on small-molecule microarrays, primary screen, biochemical, small-molecule microarray, 635 nm fluorescence scan (AID 1106); conditions: DKK1 binding, higher = more signal;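 note: score merges emission near 667 nm with signal to noise over three replicate slides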
Dickkopf-related protein 1 (Homo sapiens), sequence (O94907 whole entry, looked up): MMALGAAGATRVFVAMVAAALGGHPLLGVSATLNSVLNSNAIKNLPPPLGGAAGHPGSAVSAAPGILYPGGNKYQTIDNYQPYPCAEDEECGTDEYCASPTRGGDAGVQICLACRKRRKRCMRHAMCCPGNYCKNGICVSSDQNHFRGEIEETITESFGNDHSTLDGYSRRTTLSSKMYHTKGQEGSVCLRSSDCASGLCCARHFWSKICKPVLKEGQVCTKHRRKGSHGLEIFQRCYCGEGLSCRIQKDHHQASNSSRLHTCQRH

[10] = test system: Inhibin beta A chain (activin A); assay: INHBA (activin A) binders on microarrays, primary screen, biochemical, small-molecule microarray, 635 nm fluorescence scan (AID 1107); conditions: small-molecule microarray binding, higher = more signal;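 note: mouse activin A protein probed at 4.33 µg/mL on printed slides; score merges bound-protein fluorescence near 667 nm with spot signal-to-noise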
[11] = test system: Human papillomavirus type 1a protein E7 (residues 44-93); assay: HPV1a E7 fragment binders on microarrays, primary screen, biochemical, small-molecule microarray, residues 44-93, 635 nm fluorescence (AID 1108); conditions: small-molecule microarray binding, fluorescence 635 nm; higher = more signal;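 note: E7 fragment applied at 1 µg/mL in TBST for 1 h at 4 C; score combines spot fluorescence with its signal to noise ratio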
[12] = modulators of HCV replicon luciferase signal, primary screen, HCV replication inhibitor project, Huh7 cells, luciferase reporter (AID 1109); conditions: 48 h, higher = more signal;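 note: huh7 hepatoma cells harbouring a luciferase neomycin HCV replicon reporter; luciferase luminescence as measure of HCV replicon replication; test concentration not given here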
[13] = target: Left-right determination factor 2 (Homo sapiens) (UniProt O00292); assay: LEFTY2 binders on small-molecule microarrays, primary screen, biochemical, small-molecule microarray, 635 nm fluorescence scan (AID 1110); conditions: LEFTY2 binding, higher = more signal
Left-right determination factor 2 (Homo sapiens), sequence (O00292 whole entry, looked up): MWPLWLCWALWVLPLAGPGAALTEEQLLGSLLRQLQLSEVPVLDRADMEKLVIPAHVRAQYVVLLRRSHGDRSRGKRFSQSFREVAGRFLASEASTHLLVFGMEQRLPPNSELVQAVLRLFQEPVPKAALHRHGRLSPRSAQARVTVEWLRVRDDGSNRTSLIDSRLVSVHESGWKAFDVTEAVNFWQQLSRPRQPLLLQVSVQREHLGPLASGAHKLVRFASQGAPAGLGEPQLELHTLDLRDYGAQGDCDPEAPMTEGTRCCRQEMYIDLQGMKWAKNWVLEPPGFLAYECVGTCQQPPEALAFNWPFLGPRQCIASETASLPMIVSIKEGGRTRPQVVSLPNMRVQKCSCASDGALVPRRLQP

[14] = target: Calmodulin-1 (Homo sapiens) (UniProt P0DP23); assay: CALM1 binders on microarrays, EGTA buffer, profiling panel, biochemical, small-molecule microarray, Cy5-labelled CALM1 (AID 1111); conditions: Cy5-CALM1 binding fluorescence, higher = more signal;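 note: labelled calmodulin applied in Tris saline Tween buffer holding calcium plus EGTA and DTT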
[15] = target: Calmodulin-1 (Homo sapiens) (UniProt P0DP23); assay: calcium-bound CALM1 binders on microarrays, profiling panel, artefact control for SMM control-protein annotation, biochemical, small-molecule microarray, Cy5-labelled CALM1, plus calcium (AID 1112); conditions: Cy5-CALM1 binding fluorescence, higher = more signal;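 note: score merges spot fluorescence with signal to noise from triplicate slides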
[16] = small-molecule microarray binders of probe aWnt5a, primary screen, biochemical, biotinylated probe, 635/667 nm fluorescence (AID 1113); conditions: higher = more signal;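 note: score merges 667 nm fluorescence intensity with signal-to-noise per printed feature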
[17] = small-molecule microarray binders of probe aShh, primary screen, biochemical, biotinylated probe, 635/667 nm fluorescence (AID 1114); conditions: higher = more signal;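 note: probe is biotin-labelled aShh protein from a stem cell growth factor screen; measures binding of labelled protein to compounds printed on the slide; score merges feature fluorescence at 667 nm with signal-to-noise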
[18] = small-molecule microarray binders of probe aNog, primary screen, biochemical, biotinylated probe, 635/667 nm fluorescence (AID 1115); conditions: higher = more signal;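 note: probe is biotinylated aNog protein used at 0.15 µg/mL for 1 h at 4 C; z-score combines 667 nm fluorescence of each spot with its signal to noise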
[19] = target: Torsin-1A-interacting protein 1 (Homo sapiens) (UniProt Q5JTV8); assay: LAP1 binders from COS7 cell lysate, primary screen, small-molecule microarray, 635/667 nm fluorescence (AID 1116); conditions: COS7-hLAP1 lysate binding, 635 nm fluorescence, higher = more signal
Torsin-1A-interacting protein 1 (Homo sapiens), sequence (Q5JTV8 whole entry, looked up): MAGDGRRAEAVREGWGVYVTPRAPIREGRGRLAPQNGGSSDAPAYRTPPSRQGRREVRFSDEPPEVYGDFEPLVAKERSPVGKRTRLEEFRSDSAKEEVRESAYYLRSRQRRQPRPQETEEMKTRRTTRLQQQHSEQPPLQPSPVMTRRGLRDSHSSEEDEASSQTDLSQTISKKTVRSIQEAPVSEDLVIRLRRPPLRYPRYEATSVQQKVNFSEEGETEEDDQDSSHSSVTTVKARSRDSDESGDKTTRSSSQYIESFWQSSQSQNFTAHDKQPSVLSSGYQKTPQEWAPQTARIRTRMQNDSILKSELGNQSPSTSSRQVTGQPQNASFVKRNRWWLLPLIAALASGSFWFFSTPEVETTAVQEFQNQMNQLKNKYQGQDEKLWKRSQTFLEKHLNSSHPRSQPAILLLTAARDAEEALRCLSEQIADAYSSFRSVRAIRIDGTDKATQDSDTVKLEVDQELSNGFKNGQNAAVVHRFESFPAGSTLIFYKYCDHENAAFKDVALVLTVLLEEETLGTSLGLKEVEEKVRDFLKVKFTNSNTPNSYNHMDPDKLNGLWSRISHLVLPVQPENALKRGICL

[20] = target: Alpha-bungarotoxin (Bungarus multicinctus) (UniProt P60615); assay: alpha-bungarotoxin binders on microarray, profiling panel, artefact control for SMM control protein annotation, biochemical, small-molecule microarray, Alexa647 label, 635/667 nm fluorescence (AID 1117); conditions: alpha-BTX-A647 binding fluorescence, higher = more signal
Alpha-bungarotoxin (Bungarus multicinctus), sequence (P60615 whole entry, looked up): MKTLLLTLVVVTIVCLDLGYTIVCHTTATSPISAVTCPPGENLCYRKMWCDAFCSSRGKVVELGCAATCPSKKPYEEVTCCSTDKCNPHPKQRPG

SMILES | composite z-score [1] | composite z-score [2] | composite z-score [3] | z-score [4] | composite z-score [5] | composite z-score [6] | composite z-score [7] | composite z-score [8] | composite z-score [9] | composite z-score [10] | composite z-score [11] | z-score [12] | composite z-score [13] | composite z-score [14] | composite z-score [15] | composite z-score [16] | composite z-score [17] | composite z-score [18] | composite z-score [19] | composite z-score [20]
CCCN1C(=O)[C@@H]2Cc3c([nH]c4ccccc34)[C@@H](c3cccc(O)c3)N2C1=O | 0.292 | -0.0726 | -0.0794 | 1.08 (inactive) | 0.415 | 0.718 | 0.578 | 0.493 | 1.14 | 0.275 | 0.672 | -0.197 | 0.326 | 0.0779 | -0.346 | -0.176 | -0.221 | -0.0737 | -0.489 | 0.414
O=C1OCCC=C[C@H]2OC34C=CCN(Cn5nnc6ccccc65)C(=O)[C@H]3N(CCCCCO)C(=O)[C@@H]4C12 (stereo not given in full) | 1.18 | -0.181 | 0.311 | 0.227 (inactive) | -0.691 | -0.368 | -0.97 | -1.09 | -0.925 | 0.0469 | -0.473 | 0.204 | -0.511 | -0.212 | 0.106 | -0.101 | -0.0769 | 0.0599 | -1.1 | -1.09
COCCOC(=O)N1C(=O)[C@@]2(c3cc(C#Cc4ccc(OC)cc4)ccc31)[C@H](c1ccc(OCCO)cc1)N1[C@H](c3ccccc3)[C@H](c3ccccc3)OC(=O)[C@H]1[C@@H]2C(N)=O | 1.27 | 0.654 | 0.608 | -0.372 (inactive) | 1.25 | 1.32 | 0.711 | 1.43 | 0.853 | 0.48 | 1.32 | -2.33 | 0.701 | 2.09 | 0.451 | -0.0792 | 0.296 | 0.683 | 1.36 | 2.23
Cc1ccc(N2C(=O)c3ccccc3[C@](C)(C(=O)NC(C)C)[C@@H]2c2ccc(CO)cc2)nc1 | 0.118 | -0.0537 | 1.04 | 0.415 (inactive) | -1.22 | -0.738 | -1.21 | -2.01 | -1.63 | -2.54 | -1.24 | -0.406 | -3.6 | -1.12 | -0.862 | -0.219 | -0.49 | -0.441 | 0.177 | 0.24
CCCC=C(CCC)[C@@H](NS(=O)(=O)c1cccc2cccnc12)c1ccc(C(=O)OC)cc1 | 0.817 | 2.53 | 1.46 | -0.355 (inactive) | 1.58 | 0.0656 | 1.8 | 1.24 | 0.726 | 0.948 | 0.591 | 0.347 | 0.804 | 0.156 | -0.2 | 1.77 | 0.0093 | 3.92 | 0.354 | -0.0527
C=CCC(OC(C)=O)[C@@H]1[C@@H](N(Cc2ccc(-c3ccccc3)cc2)C(=O)Cc2ccc(OC)cc2)c2cc(OCCCO)ccc2N1C(=O)c1ccc(-c2ccccc2)cc1 (stereo not given in full) | -0.0063 | 0.073 | 0.31 | -0.757 (inactive) | -0.0097 | -0.15 | -0.332 | -0.0062 | -0.18 | 1.22 | -0.354 | 0.257 | 0.265 | 0.36 | 0.807 | -0.0718 | -0.229 | -0.174 | 0.609 | 0.544
COCCOC(=O)N1C(=O)[C@@]2(c3cc(C#CCCO)ccc31)[C@H](C(=O)NC[C@H](O)c1ccccc1)[C@H]1C(=O)O[C@H](c3ccccc3)[C@H](c3ccccc3)N1[C@@H]2c1ccccc1OCCO | 0.506 | 0.437 | 0.426 | -0.183 (inactive) | 1.32 | 1.33 | 0.938 | 1.41 | 1.06 | 0.95 | 1.43 | -1.31 | 0.966 | 0.362 | -0.354 | 0.287 | 0.323 | 1.36 | 1.12 | 0.784
C=C(C)[C@@H]1CC=C(C(O)C2C=CC3C(=O)N(C4CCCCC4)C(=O)C3N2Nc2ccc(OC)cc2)CC1 (stereo not given in full) | 1.37 | 0.326 | 0.826 | -0.603 (inactive) | 1.03 | 1.31 | 0.367 | 1.37 | 0.21 | 0.918 | 1.39 | -1.19 | 0.3 | 1.5 | 0.417 | -0.0738 | -0.1 | -0.368 | 0.477 | 1.3
